Source: PubChem BioAssay (National Center for Advancing Translational Sciences (NCATS))
KB-3-1 tox – qHTS assay for MDR1-selective chemotherapeutics: Primary screen using the parental adenocarcinoma cell KB-3-1 | 400,000 compounds, 1.4% hits | Potency, µM (titrated, usually from 46.1 µM), usual class: cytotoxic | KB-3-1 viability, CellTiter-Glo ATP luminescence, 72 h; note: % is set by controls: 0 for no effect and ±100 for the full control effect; nearly all actives have a fitted effect of over 60% in size
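KB-3-1 parental drug-naive adenocarcinoma cells in DMEM/10% FBS, incubated 72 h at 37 C with pin-transferred compounds across a concentration series. Viability by CellTiter-Glo luminescence; concentration-response curves fitted after normalization.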
VP16 counter – VP16 counterscreen qHTS for inhibitors of ROR gamma transcriptional activity; Potency, µM (top dose mostly 53.6 µM), inactives show at the top dose activity, negative = inhibition, most hits filed as inhibitors; AID 2546, 2010; Drosophila S2 Gal4-VP16 UAS-luciferase, luminescence, 20 h; 310,000 compounds, 3.5% hits;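 note: Gal4-VP16 expression switched on by copper sulfate through the metallothionein promoter; % is set by controls: 0 for no effect and ±100 for the full control effect; nearly all actives have a fitted effect of over 50% in size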
KB-V1 MDR tox – qHTS assay for MDR1-selective chemotherapeutics: Primary screen using the drug-selected MDR subline cells KB-V1 | KB-V1 MDR cells viability, CellTiter-Glo, 72 h | Potency, µM (series often up to 46.1 µM), hits mostly cytotoxic | 400,000 compounds, 3.4% hits | AID 1347076, 2019; note: % is set by controls: 0 for no effect and ±100 for the full control effect; nearly all actives have a fitted effect of over 60% in size
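qHTS viability screen in drug-selected KB-V1 MDR cells: 72 h compound treatment at 37 degrees C, ATP luminescence end point.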
SW480 rerep – A quantitative high throughput screen for small molecules that induce DNA re-replication in SW480 colon adenocarcinoma cells. SW480 DNA re-replication, Hoechst DNA content imaging, 48 h. Potency, µM (titrated, usually from 46.1 µM), for inactives: at the highest dose re-replication activation, actives largely listed as activators. 340,000 compounds, 1.8% hits. AID 624297, 2012; note: % of control where 0% means no effect; nearly all actives have a fitted effect of over 55% in size
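Hoechst fluorescence of nuclei (405 nm excitation, 500-530 nm emission) measured by plate-scanning imager after 48 hr compound exposure at 37 C; re-replication scored as increased number of nuclei with elevated intensity.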
MCF10A rerep – A quantitative high throughput screen for small molecules that induce DNA re-replication in MCF 10a normal breast cells. MCF 10A DNA re-replication, Hoechst nuclear intensity, 48 h. Potency, µM (top dose mostly 46.1 µM), for the others: at the top dose activity, positive = re-replication, actives largely listed as activators. 350,000 compounds, 2.9% hits. AID 624296, 2012; note: % of control where 0% means no effect; nearly all actives have a fitted effect of over 50% in size
RORgamma inh – qHTS for inhibitors of ROR gamma transcriptional activity. Nuclear receptor ROR-gamma (Mus musculus), P51450. Drosophila S2 Gal4-RORgamma UAS-luciferase reporter, 20 h. Potency, µM (doses to about 53.6 µM), for inactives: top-dose activity change, negative = inhibition, most hits filed as inhibitors. 310,000 compounds, 5.4% hits. AID 2551, 2010; note: % is set by controls: 0 for no effect and ±100 for the full control effect; nearly all actives have a fitted effect of over 60% in size
Target sequence (P51450 whole entry, looked up, the tested form may be a part): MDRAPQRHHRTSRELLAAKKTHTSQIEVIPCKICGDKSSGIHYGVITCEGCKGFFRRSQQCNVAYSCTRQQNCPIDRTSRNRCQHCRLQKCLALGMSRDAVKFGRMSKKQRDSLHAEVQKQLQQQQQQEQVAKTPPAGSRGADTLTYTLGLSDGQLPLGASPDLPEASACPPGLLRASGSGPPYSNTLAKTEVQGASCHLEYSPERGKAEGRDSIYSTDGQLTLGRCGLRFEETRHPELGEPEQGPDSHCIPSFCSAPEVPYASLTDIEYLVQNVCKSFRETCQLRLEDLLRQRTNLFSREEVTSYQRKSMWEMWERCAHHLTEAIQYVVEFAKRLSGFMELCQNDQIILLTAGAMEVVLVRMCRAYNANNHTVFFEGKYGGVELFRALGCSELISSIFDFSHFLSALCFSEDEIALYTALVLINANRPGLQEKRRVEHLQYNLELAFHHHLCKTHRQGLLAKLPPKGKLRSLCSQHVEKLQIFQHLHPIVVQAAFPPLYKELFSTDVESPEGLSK
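Compounds are pin-transferred onto Drosophila Schneider cells expressing a copper-inducible Gal4–ROR gamma transactivation domain fusion. After 1 hr, copper sulfate is added to 700 uM final; luciferase is read 20 hr later.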
* = called active by the depositor; i = inactive; ? = inconclusive; . = not tested or not shown; [ ] = remark or other dose. Shown are actives, neighbours in structure and some others; about 10% of the full set was active somewhere. Calls come from the whole dose curve; as a rule, active = well fitted curve in the direction sought with a large enough effect; inconclusive = small, poorly fitted or top-dose-only effect, or another doubt; inactive = no such curve, though single readings can be large; an effect the other way counts as inactive or inconclusive. Potency is the fitted concentration of half-maximal effect.

SMILES	KB-3-1 tox	VP16 counter	KB-V1 MDR tox	SW480 rerep	MCF10A rerep	RORgamma inh
COc1cccc(N/C(N)=N/c2nc(CSc3ccccn3)cc(=O)[nH]2)c1	.	?	.	.	.	28%
Cn1nnnc1Sc1ncnc2scc(-c3cccc(Br)c3)c12	7.3µM*	.	18µM*	?	?	.
c1ccc(OCCSc2nnc3sc4ccccc4n23)cc1	i	11µM*	?	0%	-4%	11µM*
CCc1ccc(NC(=O)C2CCCN(c3nn4cc(-c5ccc(OC)cc5)nc4s3)C2)cc1 (stereo not given)	i	.	?	.	.	.
CCCCn1c(=O)[nH]c(=O)c2c1nc(-c1ccc([N+](=O)[O-])cc1)n2CC	i	0%	?	-3%	15%	11%
O=S(=O)(c1ccc2[nH]c3c(c2c1)CCCCC3)N1CCN(c2cccc(Cl)c2)CC1	i	.	i	.	.	.
C/C(=N\NC(=S)Nc1ccc(C)c(C)c1)c1ccc(N2CCOCC2)cc1	i	?	i	-8%	?	14µM*
CCN(C(=S)NC(=O)c1ccccc1Br)C1CCCCC1	i	2.8µM*	i	0.52µM*	3%	1µM*
Brc1ccc2nc(-c3c[nH]c4ccccc34)cn2c1	i	?	i	-10%	-3%	0.2µM*
COCCNc1c(-c2ccc(OC)c(OC)c2)nc2ccc(Cl)cn12	i	7%	i	-9%	?	-40%
CCOC(=O)c1sc(NC(=O)c2cc(-c3ccccc3)nc3ccccc23)c(C#N)c1C	15µM*	?	?	0%	2.6µM*	?
CN(C)c1nc(C(=O)Nc2ccccc2)nc(N(C)C)n1	i	1%	i	0%	8%	-3%
Cc1ccc(NC(=O)CCCCCNS(=O)(=O)c2ccc(C)cc2)cc1	?	1%	?	?	-7%	1%
Fc1ccc2cnc(-c3ccccc3F)cc2c1	i	.	i	-14%	18µM*	.
CCOc1cc(/C=C2\C(=O)ON=C2c2ccccc2)cc(Br)c1O	?	?	?	?	9.2µM*	?
O=C(Nc1nc2ccccc2[nH]1)c1cccc(Cl)c1	i	4.5µM*	i	-3%	-4%	4µM*
N#Cc1cnn2c1nc(N1CCCCC1)c1ccccc12	?	-5%	12µM*	3%	16%	-19%
COc1cc(C(=O)NC(=S)Nc2ccc(Cl)c(C(=O)O)c2)cc(OC)c1OC	i	-6%	i	-6%	?	-5%
ClC1=CN(C2=NCCC2)CC1	i	.	i	.	.	.
CC(C)c1ccc(NC(=O)C2(C)Cc3c(-c4ccccc4)ccnc3O2)cc1 (stereo not given)	i	.	i	.	.	.
Cc1cc(Cl)ccc1NC(=O)Cn1nnc2sc(-c3ccccc3)cc2c1=O	i	.	i	.	.	.
Cc1c(Cl)cccc1NC(=S)NCc1cccs1	i	7.1µM*	i	-10%	29%	4.5µM*
COc1ccc2c(c1)[n+](=O)c(C(C)=O)c(C)n2[O-]	i	-2%	i	-5%	-7%	-3%
O=C(CCNC(=O)c1ccc(Cl)cc1)NC1CCCCCC1	.	.	.	-2%	?	.
COC(=O)c1ccc(NC(=S)NC2CC2)cc1	i	27%	i	-1%	0%	?
SMILES	KB-3-1 tox	VP16 counter	KB-V1 MDR tox	SW480 rerep	MCF10A rerep	RORgamma inh
Cc1ccc(C(=O)c2oc3ccccc3c2NC(=O)Cc2ccccc2)cc1	i	.	i	.	.	.
Cc1cccc(NC(=O)COC(=O)c2ccc(S(=O)(=O)N3CCCCCC3)cc2)c1	i	.	16µM*	-2%	17%	.
CCCCc1c(-c2ccccc2OC)ncn1CCc1cccc(Cl)c1	?	.	15µM*	.	.	.
CCC(Sc1nc2n[nH]c(C)c2c(=N)n1-c1ccc(Br)cc1)C(=O)N(CC)CC (stereo not given)	i	.	?	.	.	.
COC(=O)c1ccccc1NC(=O)C1CCCN(C(=O)c2cnn(-c3ccc(F)cc3)c2-n2cccc2)C1 (stereo not given)	?	.	18µM*	.	.	.
C[C@@]12C(=O)OC(=O)[C@]1(C)C1CCC2O1	?	.	5.8µM*	?	-3%	.
